Screens: PubChem BioAssay, National Center for Advancing Translational Sciences (NCATS)
FMDV inh: antivirals against foot and mouth disease virus | FMDV antiviral cell-based qHTS | Potency, µM (highest dose often 57.9 µM), for inactives: at the highest dose activity change, negative = inhibition, hits mostly inhibitors | hit rate 1.2% among 410,000; calls by dose curve; tested in HEK293T cells; note: read-out not given here; potency is the fitted concentration of half-maximal effect; nearly all actives have a fitted effect of over 45% in size
Marburg entry inh: inhibitors of Marburg virus binding or cell entry; Marburg virus pseudotyped entry inhibition, cell reporter; Potency, µM (top dose mostly 37.8 µM), for inactives: at the top dose activity change, negative = inhibition, most hits filed as inhibitors; hit rate 1.8% among 300,000; AID 540276; calls by dose curve; tested in HEK293 cells; note: potency is the fitted concentration of half-maximal effect
LASV entry inh: Lassa virus entry inhibition | Lassa virus pseudotype entry inhibition, cell reporter | hit rate 1.2% among 300,000 | AID 540256 | Potency, µM (series often up to 37.9 µM), without a hit: top-dose activity change, negative = inhibition, most hits filed as inhibitors; calls by dose curve; tested in HEK293 cells; note: potency is the fitted concentration of half-maximal effect; nearly all actives have a fitted effect of over 50% in size
HCMV inh: human cytomegalovirus inhibition. HFF cells, HCMV-luciferase reporter, 72 h; hits give low values. activity change, negative = inhibition, % at 57.5 µM. hit rate 4.5% among 410,000. AID 1259415; in the data active = activity change below about -60%; inconclusive = no clear call, values can overlap the other calls; inactive = above about -39%
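Human foreskin fibroblasts infected with luciferase-reporter HCMV at MOI 1 PFU/cell, compounds at two doses. Luciferase measured 72 h post infection; normalized to buffer-only basal and Salinomycin (10uM) controls.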
HCV inh: inhibitors of hepatitis C virus infection. Huh7.5.1 HCVcc-Cre infection, luciferase reporter, 44 h. Potency, µM (titrated, usually from 41.8 µM), inactives show top-dose activity change, negative = inhibition, most hits filed as inhibitors. hit rate 3.4% among 340,000. AID 651820; active = well fitted inhibition curve with a large enough effect; inconclusive = small, poorly fitted or top-dose-only effect, or another doubt; inactive = no such curve, though single readings can be large or run the other way; note: potency is the fitted concentration of half-maximal effect
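Seed cells (1,000/well) for 4 h; treat with compound and infect with HCVcc-Cre, moi about 0.5. Incubate 44 h, then detect luciferase activity.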
* = called active by the depositor; ? = inconclusive; . = no result shown; + = active, no number; ! = a repeat was not active; [ ] = another dose, or the depositor's remark. Compounds with a hit are over-represented: about 7.9% of the library has one in this group of screens. % is set by controls: 0 for no effect and ±100 for the full control effect.

SMILES | FMDV inh | Marburg entry inh | LASV entry inh | HCMV inh | HCV inh
CCOC(=O)c1c(C)oc2nc(C)nc(NCC3CCN(Cc4ccc(Cl)cc4)CC3)c12 | -13% | . | ? | -8 | .
Cc1ccc(C(C)C)cc2c(C)ccc1-2 | -21% | . | . | 6 | 35µM*
CCSc1ncc(Cl)c(C(=O)N(Cc2ccccc2)c2ccc(OC)cc2)n1 | ? | ? | -4%[46.1 µM] | -75* | .
CC(=O)Nc1nonc1NC(C)=O | -7% | -1% | 0% | -17 | 4%
Cc1cc(C)c(S(=O)(=O)N[C@H]2CC[C@@]34CCCN3C(=O)CCC[C@H]4[C@H]2C)c(C)c1 | . | . | . | 19 | .
CCN(c1ccccc1)S(=O)(=O)c1ccc(N)c(OC)c1 | 1% | 3.2µM* | ? | 12 | ?
COc1ccc([C@H]2CC(=O)C=C(c3cccc4c3Oc3ccccc3S4)C2)cc1OC | ? | . | . | 56 | 13µM*
COc1ccc(C(=O)N2CCC(c3noc4ccccc34)CC2)cc1OC | . | . | . | -65* | .
CC(C)C(C(=O)NC1CCCCC1)N1C(=O)C(=O)c2ccccc21 (stereo not given) | . | . | . | 15 | .
COC(=O)COc1ccc(C2Nc3c(Cl)ccc(C(=O)O)c3C3C=CCC32)cc1 (stereo not given) | 8% | 8%[46.1 µM] | -4% | -75* | -2%
CC(C)(C)NC[C@H](O)c1cc(O)cc(O)c1 | . | 21% | . | . | .
O=C(c1cc(-c2ccc(Br)cc2)n[nH]1)N1CCN(S(=O)(=O)c2ccc(Br)s2)CC1 | ? | . | ? | + | .
COc1cccc(/C=N/NC(=O)c2cc3c(OC)cccc3[nH]2)c1O | -9% | ? | -5% | -75* | ?
Cc1cc2nc(-c3ccc(SCC(=O)Nc4ccc(S(=O)(=O)NC5CC5)cc4)nc3)[nH]c2cc1C | -3% | 4.5µM* | ? | 85 | ?
O=C(Nc1ccc(N2CCCCC2)cc1)c1cccnc1 | 49% | 17% | ? | 29 | ?
O=C(Nc1ccccn1)C1CCN(c2ncnc3c2nc2n3CCCCC2)CC1 | ? | . | . | -84* | ?
O=C(NCCOc1nc(N2CCCCC2)nc(N2CCOCC2)n1)Nc1ccccc1 | 12% | -4% | -15% | -77* | 8.9µM*
Nc1ncnc2c1ncn2C1CCCC1 | -14% | ? | 12% | -1 | ?
O=C(c1ccc(Cl)cc1)N1CCc2c([nH]c3ccccc23)C1C(F)(F)F (stereo not given) | -29% | 11µM* | ? | ? | ?
C[C@H](CO)N1C[C@H](C)[C@@H](CN(C)S(=O)(=O)c2ccccc2)Oc2ccc(NC(=O)Nc3ccccc3)cc2C1=O | -14% | . | . | -73* | -3%
C=CCOC(=O)C1=C(C)N(CC)C(=O)NC1c1ccccc1 (stereo not given) | . | -5%[14.2 µM] | . | . | .
CCCc1nnc(NC(=O)CCC(=O)N2CCN(Cc3ccc(OC)c(F)c3)CC2)s1 | ? | . | . | -76* | ?
O=C(NCc1ccco1)c1cc(-c2ccccc2)c(N2CCOCC2)s1 | -24% | ? | -3% | 4 | 8.9µM*
COc1cccc(CNC(=O)c2c(O)nc3ccccn3c2=O)c1 | 8% | -10%[46.1 µM] | . | 4 | .
COc1ccc(CCn2c(O)c(C=Nc3ccc(F)cc3)c(=O)[nH]c2=O)cc1OC | 32µM* | . | . | -12 | -6%
SMILES | FMDV inh | Marburg entry inh | LASV entry inh | HCMV inh | HCV inh
CCCCNC(=O)Cn1c(=O)oc2cc(S(=O)(=O)N3CC(C)CC(C)C3)ccc21 (stereo not given) | 2% | . | . | 1 | -26%
CN1\C(=C/C=C/C=C/C=[N+](C)C)C(C)(C)c2ccccc21 | 16µM* | ? | ? | 2 | 10%
COc1ccc(C(=O)N2CCN(S(=O)(=O)c3ccc(Br)cc3)CC2)cc1 | -31% | . | . | -35 | 4%
Cc1cc(Br)ccc1NC(=O)CN(C)C(=O)C1CCN(c2ncnc3sc(C)c(C)c23)CC1 | ? | ? | ? | -83* | 10µM*
CCOC(=O)c1c(CSc2cccs2)n(C)c2cc(Br)c(O)c(CN(C)C)c12 | ? | ? | ? | -38 | ?
Cc1ccc(S(=O)(=O)N2CCOCC2)cc1C(=O)NCCN1C(=O)S/C(=C\c2ccccc2Cl)C1=O | ? | ? | ? | -34 | 13µM*
CCOC(=O)C1CCCN(C(=O)c2ccc3c(c2)N(C)C(=O)/C(=C/c2ccccc2Cl)S3)C1 (stereo not given) | ? | -25%[46.1 µM] | ? | -28 | 11µM*
COC(=O)N/N=C\c1c(C)nn(-c2ccccc2)c1Cl | 48% | -20% | -15% | 2 | -8%
CN1CCN(c2nc(-c3cccnc3)nc3scc(-c4ccccc4)c23)CC1 | -1% | ? | 2% | -34 | -9%
O=C(c1ccc(Br)o1)N1CCN(c2ccc3nnc(-c4ccccc4)n3n2)CC1 | ? | . | . | -72* | -19%
COCCNC(=O)c1cccc2c(-c3cnn(C)c3)coc12 | 4% | . | . | -9 | .
CN(Cc1ccco1)C(=O)C1CCN(c2nnc(-n3cccc3)s2)CC1 | -3% | . | . | -11 | -20%
CN1C(=O)C2(OCC(COc3ccc(Cl)cc3)O2)c2ccccc21 (stereo not given) | . | ? | -23% | ? | -23%
COCc1c(C(=O)N2CCCCC2c2cccnc2)cnn1-c1ncc2c(n1)-c1ccccc1CCC2 (stereo not given) | -17% | . | . | . | .
CSc1cccc(NC(=O)c2ccc(CN3CCc4ccccc4C3)cc2)c1 | ? | ? | ? | -61* | 8.9µM*
CCOC(=O)c1ccc(NC(=O)c2cc3c(s2)CCC3)cc1 | 6% | -13%[46.1 µM] | -12% | -5 | 7.9µM*
CCc1nn(CC(=O)NCCN2CCN(C)CC2)c(=O)c2cc3occc3n12 | -18% | 16% | -7% | -104* | -12%
Cc1cccc(COCC(Cc2ccccc2)N2CCN(C(=O)c3ccc(Cl)c(Cl)c3)CCC2=O)c1 (stereo not given) | ? | -45% | 15µM* | 31 | ?
CCCCN(C)CCCNC(=O)Cn1ncc2c3ccccc3n(Cc3cc(C)ccc3C)c2c1=O | -22% | ? | ? | -99* | .
CCc1nn(CC(=O)N2CCN(c3cccc(C)c3C)CC2)c(=O)c2cc3occc3n12 | -18% | 2%[46.1 µM] | 24%[46.1 µM] | -16 | .
COc1ccc2c(c1)c(CCN1CCOCC1)c(C)n2C(=O)c1cccc(Cl)c1Cl | . | ? | 23µM* | . | .
COc1ccccc1CNC(=O)C(Cc1c[nH]c2ccccc12)NC(=O)OCc1ccccc1 (stereo not given) | -25% | ? | 4.5µM* | -8 | ?
